The record followed here is PubChem BioAssay (Tox21).

The structures appear in SMILES notation. Activity calls are given as the source filed them. Entries that show only a call come without a potency. The call rests on the fitted dose curve.

The assay in a line: qHTS assay to identify small molecule agonists of the sonic hedgehog signaling (Shh) pathway (AID 1259368).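 Further: NIH/3T3-derived 3T3Gli1-Luc cells carrying a stable Gli1-driven firefly luciferase reporter; nearly all actives have a fitted effect of over 15% in size.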 The settings on record: NIH/3T3 Gli1-Luc reporter, luciferase, 24 h; series mostly up to 92.4 µM. The procedure, abridged: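 3T3Gli1-Luc (NIH/3T3 clone, stable Gli1-Luc); 4 hr pre-incubation, then cpd in DMSO 24 hr, 37 C/5% CO2; luciferase reagent 30 min RT; luminescence.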
A general note: qHTS replaces the single test concentration by a dilution series.
Regarding `CO[C@@H]1[C@@H](O[C@@H]2O[C@H](C)[C@@H](O[C@H]3C[C@@](C)(O)[C@@H](O)[C@H](C)O3)[C@H](N(C)C)[C@H]2O)[C@@H](CC=O)C[C@@H](C)[C@@H](O[C@@H]2CC[C@H](N(C)C)[C@@H](C)O2)/C=C/C=C/C[C@@H](C)OC(=O)C[C@H]1OC(C)=O`, the Potency entry was “inactive”.
For `Oc1ccc(CCNCCCCCCNCCc2ccccc2)cc1O` the value was “inactive”; for `C=C[Si](OCC)(OCC)OCC`, “inactive”.
The entry for `Cc1cc(C)n(CO)n1` is “inactive”.
For `O=c1c2ccccc2oc2ccccc12` the value was “inactive”.
In the case of `Cc1ccc(NC=O)c(C)c1`, the Potency result is “inactive”.
For `CC(=O)Oc1cccc2c1C(=O)c1c(OC(C)=O)cc(C(=O)O)cc1C2=O` the value was “inactive”.
For `CCCc1nc(C)c2c(=O)[nH]c(-c3cc(S(=O)(=O)N4CCN(CC)CC4)ccc3OCC)nn12` the value was “inactive”; for `CCCCCCCCCC(C)C=O` (stereo not drawn), “inactive”.
For `CC(C)(Cc1c[nH]c2ccccc12)NCC(O)COc1ccccc1C#N` (stereo not drawn) the value was “inactive”.
As to `Cc1nc2sccn2c(=O)c1CCN1CCC(=C(c2ccc(F)cc2)c2ccc(F)cc2)CC1`, the Potency entry is “inactive”.
Regarding `CC(Cc1ccccc1)(NC(=O)CN)c1ccccc1` (stereo not drawn), the Potency result was “inactive”.
The entry for `CC(COc1ccccc1)NC(C)C(O)c1ccc(O)cc1` (stereo not drawn) is “inactive”; for `CCc1cnc(C(=O)O)c(C(=O)O)c1` it is “inactive”.
For `CCOc1ccccc1O` the value was “inactive”; for `O=S(=O)(O)c1cc(Cl)c(Cl)cc1Cl`, “inactive”; for `O=C(N[C@@H](Cc1ccccc1)[C@@H](O)C(=O)N1C[C@@H](O)[C@@H](O)C1)c1cc2cc(Cl)ccc2[nH]1`, “inactive”.
For `CC[C@H](NC(C)C)[C@H](O)c1ccc(O)c2[nH]c(=O)ccc12` the value was “inactive”.
